Reference: PubChem BioAssay AID588354 (The Scripps Research Institute Molecular Screening Center, 2011)
Hit rate of the full screen: of about 360,000 compounds, about 430 (0.12%) were called active. The sample holds actives, similar compounds and a random draw of the others, so the mix is not that of the screen.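 Rule for the calls: active = inhibition above the campaign mean plus 3 SD, with each screening campaign given its own cutoff (cut at about 60% in these data); inactive = the rest.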

Target: Nuclear receptor coactivator 1 (Homo sapiens) (UniProt Q15788)
Sequence (Q15788 whole entry, looked up): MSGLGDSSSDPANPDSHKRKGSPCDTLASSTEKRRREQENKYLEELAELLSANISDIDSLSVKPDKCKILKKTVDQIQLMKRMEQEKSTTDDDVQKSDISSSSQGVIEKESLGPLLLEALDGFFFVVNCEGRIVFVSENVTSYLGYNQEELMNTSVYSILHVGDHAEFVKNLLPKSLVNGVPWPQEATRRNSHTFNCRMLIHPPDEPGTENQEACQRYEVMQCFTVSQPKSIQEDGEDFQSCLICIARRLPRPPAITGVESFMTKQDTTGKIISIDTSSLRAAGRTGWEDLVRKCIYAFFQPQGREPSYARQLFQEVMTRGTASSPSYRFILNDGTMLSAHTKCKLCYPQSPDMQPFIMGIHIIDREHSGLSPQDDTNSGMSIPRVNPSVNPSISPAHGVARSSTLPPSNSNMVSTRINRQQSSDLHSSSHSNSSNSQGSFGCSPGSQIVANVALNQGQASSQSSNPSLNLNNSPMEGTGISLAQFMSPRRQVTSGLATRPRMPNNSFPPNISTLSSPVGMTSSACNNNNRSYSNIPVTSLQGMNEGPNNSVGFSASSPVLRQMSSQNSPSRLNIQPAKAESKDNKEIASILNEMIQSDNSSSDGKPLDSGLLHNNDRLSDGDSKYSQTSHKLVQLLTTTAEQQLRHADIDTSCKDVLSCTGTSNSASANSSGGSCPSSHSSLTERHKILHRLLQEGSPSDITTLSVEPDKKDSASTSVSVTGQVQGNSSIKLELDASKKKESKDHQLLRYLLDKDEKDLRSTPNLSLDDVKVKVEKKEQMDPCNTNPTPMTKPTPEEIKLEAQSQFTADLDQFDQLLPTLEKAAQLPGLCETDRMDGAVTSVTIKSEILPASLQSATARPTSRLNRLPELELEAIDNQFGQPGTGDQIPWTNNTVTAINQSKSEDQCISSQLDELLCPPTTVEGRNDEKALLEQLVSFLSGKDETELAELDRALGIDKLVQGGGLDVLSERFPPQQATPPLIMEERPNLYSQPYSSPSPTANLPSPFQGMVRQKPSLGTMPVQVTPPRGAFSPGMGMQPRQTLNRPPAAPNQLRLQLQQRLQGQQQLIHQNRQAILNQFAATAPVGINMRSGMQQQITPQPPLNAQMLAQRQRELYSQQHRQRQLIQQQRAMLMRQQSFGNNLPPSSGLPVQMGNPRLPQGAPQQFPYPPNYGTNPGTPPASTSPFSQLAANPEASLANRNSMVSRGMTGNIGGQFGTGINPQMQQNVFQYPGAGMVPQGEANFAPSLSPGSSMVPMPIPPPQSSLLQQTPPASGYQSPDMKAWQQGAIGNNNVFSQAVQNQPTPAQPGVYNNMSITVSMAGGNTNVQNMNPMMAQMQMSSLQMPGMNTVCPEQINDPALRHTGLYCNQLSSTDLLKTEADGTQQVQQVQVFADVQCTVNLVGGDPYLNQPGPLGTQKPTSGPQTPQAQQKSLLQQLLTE
Assay: SRC1 coactivator transcriptional activity inhibitors, primary screen, cell-based, luminescence (AID 588354);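 note: 0% = DMSO treated cells and 100% = gossypol at 36 µM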
Settings: HEK293 GAL4-SRC1 luciferase reporter, at 3.6 µM, stronger effect = higher value

| Compound | inhibition |
| --- | --- |
| CCCCCCCCn1c2c(c(=N)c3c1CCC3)CCCC2 | 69% (active) |
| COc1ccc(CNC(=O)COC(=O)c2sccc2C)cc1OC | 2.6% (inactive) |
| CC1CCCC(C)N1/N=C/c1ccccc1OC(F)F (configuration not stated) | -2.18% (inactive) |
| O=C(CCc1ccc(S(=O)(=O)N2CCOCC2)cc1)Nc1ccc2ccccc2c1 | -5.83% (inactive) |
| COCCn1c(N)c(NCc2ccccc2)c(=O)[nH]c1=O | -11.5% (inactive) |
| CC(C)CN(C(=O)CSc1nncn1C)C1CCS(=O)(=O)C1 (configuration not stated) | 14% (inactive) |
| COc1ccc(OC)c(NC(=O)CN(C)CCOc2ccc(Br)cc2)c1 | -10.8% (inactive) |
| O=C(Nc1cccc2c1CCCC2)C1CCN(C(=O)NC2CCCCC2)CC1 | 3.24% (inactive) |
| CCOc1ccccc1NS(=O)(=O)c1c[nH]c(C(=O)OC)c1 | -15% (inactive) |
| CCc1ccnc(NS(=O)(=O)c2ccc3c(c2)OCCO3)c1 | -6.15% (inactive) |
| CN(c1ccc2nc3ccccc3c(=O)n2n1)C1CCCCC1 | 71.9% (active) |
| CC1=C(C(=O)N(C)C)C(c2ccccc2OC(F)F)NC(=O)N1 (configuration not stated) | 4.69% (inactive) |
| O=C(CCCN=C1NS(=O)(=O)c2ccccc21)OCC(=O)c1ccc(F)c(F)c1 | -0.01% (inactive) |
| O=C(CCn1c(=S)[nH]c2cc3c(cc2c1=O)OCO3)NCc1ccc(Cl)cc1 | 10% (inactive) |
| CC1CN(c2nc(-c3ccccc3)nnc2-c2ccccc2)CC(C)O1 (configuration not stated) | 10.6% (inactive) |
| CC(C)(C)c1ccc(Oc2ccc(N)cc2)cc1 | 74% (active) |
| CCOc1ccc(-n2cnnn2)cc1S(=O)(=O)N1CCC(C)CC1C (configuration not stated) | 4.05% (inactive) |
| Cc1ccc(N2C(=O)CN=C2Nc2nc(C)cc(C)n2)cc1 | 0.5% (inactive) |
| Nc1c(N(CCCO)C(=O)C2CCCC2)c(=O)[nH]c(=O)n1Cc1ccccc1 | -4.42% (inactive) |
| CSc1ncccc1C(=O)Nc1cccc(S(=O)(=O)N2CCOCC2)c1 | -16.1% (inactive) |
| CO/N=C/c1cn(-c2ccc(Cl)cc2)nn1 | -12.7% (inactive) |
| CC(C)c1cccc(C(C)C)c1Nc1cn[nH]c1 | -5.74% (inactive) |
| Cc1nnc(C)c2c(C)n(N)c(C)c12 | 3.29% (inactive) |
| Cc1oc(C(N)=O)cc1COc1ccc(C(N)=O)cc1 | 11.6% (inactive) |
| COCCCC1CCN(C(=O)C2CCC(=O)N(C3CCCCCC3)C2)CC1 (configuration not stated) | 2.7% (inactive) |
| C=CCn1c(C)cc(C2=NNC(=NCC)SC2)c1C | 87.5% (active) |

| Compound | inhibition |
| --- | --- |
| CCN(CC)CCCNC(=O)c1c(O)c2cc(F)cc3c2n(c1=O)C(C)CC3 (configuration not stated) | -12.1% (inactive) |
| CCOC1=C2CN(S(=O)(=O)c3ccc(C)cc3)[C@H](c3cccs3)C[C@H]2[C@H]2C(=O)N(c3ccccc3)C(=O)[C@H]2C1 | 0.21% (inactive) |
| CCCCNS(=O)(=O)c1ccc2nc(SCC(=O)Nc3cc(C)cc(C)c3)[nH]c2c1 | 12% (inactive) |
| CC(NC(=O)c1ccccc1C(=O)O)c1ccc(-n2ccnc2)cc1 (configuration not stated) | -1.09% (inactive) |
| CCOc1ccccc1-n1c(SCC(=O)NCc2ccco2)nnc1-c1ccncc1 | 5.79% (inactive) |
| CC1(C)CN(Cc2cccnc2)C(=O)[C@H]1CC(=O)Nc1ccc(Br)cc1 | -2.09% (inactive) |
| O=C(Nc1cc2c3c(c1)C1CCCC1CN3CC1CCCC21)c1ccc([N+](=O)[O-])cc1 (configuration not stated) | -2.56% (inactive) |
| CN(CCOc1ccc(Br)cc1)CC(=O)Nc1cccc(S(=O)(=O)NC2=NCCC2)c1 | -16.8% (inactive) |
| O=C(NNS(=O)(=O)Cc1ccccc1)c1ccc([N+](=O)[O-])cc1 | -4.79% (inactive) |
| CC12C(=O)N(n3cnnc3)C(=O)C1C1C=CC2C1 (configuration not stated) | -10.2% (inactive) |
| COc1ccc(S(=O)(=O)N2CCN(C(=O)N(C)C)C2C)cc1 (configuration not stated) | -47.2% (inactive) |
| Nc1nc(SCC(=O)N2CCN(S(=O)(=O)c3ccc(Cl)cc3)CC2)n[nH]1 | 9.56% (inactive) |
| O=C(O)c1n[nH]nc1-c1ccccc1 | 10.2% (inactive) |
| COc1ccc(NC(=O)CSc2nc(NS(=O)(=O)c3ccc(C)cc3)cc(=O)[nH]2)cc1 | -19.6% (inactive) |
| COc1cccc(OCc2cc(/C=N/NC(=O)c3nc(Cl)c(Cl)c(N)c3Cl)ccc2OC)c1 | -14.2% (inactive) |
| Cc1ccc(C)c(OCc2cc(C(=O)N3CCN(c4cnccn4)CC3)no2)c1 | -12.1% (inactive) |
| CCOc1cc(CNCc2ccccn2)ccc1OCC(=O)NC(C)(C)C | 10.8% (inactive) |
| COc1ccc2c(c1)c(=Cc1ccc(N(C)C)cc1)c1cc(-c3ccccc3)[n+](C)n12 | 64.1% (active) |
| Cc1cc(NCc2cccnc2)no1 | 25.1% (inactive) |
| C=CCOc1cccc(C2NC(=O)c3ccccc3O2)c1 (configuration not stated) | 3.13% (inactive) |
| O=C(N/N=C/c1ccccc1O)/C(=C/c1ccccc1)CCO | 30.9% (inactive) |
| Cc1cc(NC(=O)CSC2=NS(=O)(=O)c3cc(Cl)ccc3N2)no1 | -31% (inactive) |
| O=S(=O)(NCc1ccc2c(c1)OCO2)c1cccc2nsnc12 | -3.02% (inactive) |
| Cn1cc(/C=C/C(=O)N2CCCC(C(=O)c3ccc(C(F)(F)F)cc3)C2)cn1 (configuration not stated) | 8.39% (inactive) |
| COc1ccc([C@H]2[C@H](C(C)=O)N3N=Cc4ccccc4C3C23C(=O)OC(C)(C)OC3=O)cc1 (some centres not stated) | -26.2% (inactive) |
| CC1(C)CC(CNCCC(c2ccc(F)cc2)c2ccco2)CCO1 (configuration not stated) | 12.7% (inactive) |

| Compound | inhibition |
| --- | --- |
| O=C(COC(=O)c1ccco1)Nc1ccc(Cl)cn1 | -10.8% (inactive) |
| CN(C(=O)Nc1ccc(Cl)cc1)n1cnc2ccccc2c1=O | -15.6% (inactive) |
| C[C@@H](NC(=O)c1nc[nH]c1C(=O)N1CCN(C(=O)OC(C)(C)C)CC1)c1ccccc1 | -15.6% (inactive) |
| CCN(CC)C(=O)[C@H]1C[C@H](CC(=O)NCC23CC4CC(CC(C4)C2)C3)C(=O)N2CCc3c([nH]c4cc(CCC(=O)N(C)C)ccc34)[C@]12C | 4.03% (inactive) |
| CC(C)(C)c1ccccc1NC(=O)CN1C(=O)NC2(CCCC2)C1=O | -13.8% (inactive) |
| O=C(Nc1cc(-c2ccccc2)nn1-c1ccccc1F)c1ccc([N+](=O)[O-])cc1 | -16.9% (inactive) |
| Cc1[nH]c(C)c(S(=O)(=O)N2CCC(C)CC2)c1C(=O)N1CCCC1 | 0.69% (inactive) |
| COCOc1cc(O)c(C(=O)/C=C/c2ccc(OCOC)c(OCOC)c2)c(OCOC)c1 | -3.45% (inactive) |
| O=C(CC1Nc2ccccc2NC1=O)Nc1ccccc1 (configuration not stated) | -51.2% (inactive) |
| CCOP1(=O)C=C(C(C)(C)C)OC1c1ccc(F)cc1 (configuration not stated) | -6.16% (inactive) |
| C=CC[C@H](CC(=O)OC(C)(C)C)C(=O)OC[C@H]1CCCN1C(=O)[C@H](CC=C)CC(=O)N(CCO)Cc1ccccc1 | -0.47% (inactive) |
| O=C(COC(=O)C1CCN(S(=O)(=O)c2ccc3c(c2)OCCO3)CC1)Nc1ccccc1OC(F)F | 6.03% (inactive) |
| O=C(NCCN1CCOCC1)c1cc(Sc2cccc(Cl)c2)nc2ccccc12 | -5.48% (inactive) |
| CCOC(=O)N1CCC(O)(c2cc(C)c(C)cc2C)CC1 | -15.8% (inactive) |
| O=C(CC(O)(C(F)(F)F)C(F)(F)F)Nc1ccc(Cl)c(Cl)c1 | 71.9% (active) |
| O=C(O)C1CCCN1C1=NS(=O)(=O)c2ccccc21 (configuration not stated) | 12.2% (inactive) |
| N#CC1(NC(=O)COc2ccc3oc4ccccc4c3c2)CCCCC1 | 2.18% (inactive) |
| CC(=O)c1cccc(NC(=O)N2CCCC2C(=O)NCCC(C)C)c1 (configuration not stated) | -16% (inactive) |
| C[C@@H](C(=O)N1CCNCC1)n1cc(CCC(=O)O)nn1 | 3.05% (inactive) |
| CC[C@H]1CN2CCc3cc(OC)c(OC)cc3[C@@H]2C[C@@H]1C[C@H]1NCCc2cc(OC)c(OC)cc21 | 94.8% (active) |
| N#CC1(NC(=O)COC(=O)CSc2ccc(F)cc2)CCCCC1 | 20.2% (inactive) |
| c1ccc2cc3c(NCCN4CCOCC4)ccnc3cc2c1 | 61.6% (active) |
| CC(C)(C)NC(=O)C(c1ccco1)N(Cc1ccc2c(c1)OCO2)C(=O)Cn1nnc2ccccc21 (configuration not stated) | 11.9% (inactive) |
| COC(=O)c1ccc(N2CCOCC2)c(NC(=O)c2ccc(Br)o2)c1 | 3.93% (inactive) |
| CN(C)/C=C(/C(=O)c1ccccc1Cl)S(C)(=O)=O | -22.7% (inactive) |
| CCN(CC(=O)Nc1ccc2c(c1)OCCO2)Cc1cc(=O)oc2cc(C)c(C)cc12 | 1.42% (inactive) |

| Compound | inhibition |
| --- | --- |
| CCCc1noc2c1/C(=N\O)CCC2 | 7.65% (inactive) |
| C=CCn1c(SCc2cc(C(=O)OC)c(C)o2)nnc1-c1ccncc1 | -8.14% (inactive) |
| CCCCc1nc2c(=O)[nH]c3ccccc3c2o1 | -5.89% (inactive) |
| O=C(CCNC(=O)c1ccc([N+](=O)[O-])cc1)Nc1ccccc1N1CCOCC1 | -16.9% (inactive) |
| O=C(Cc1ccccn1)c1ccc(O)cc1O | -0.25% (inactive) |
| CC1(NC(=O)CCS(=O)(=O)c2ccc(Cl)cc2)CCS(=O)(=O)C1 (configuration not stated) | -3.53% (inactive) |
| O=C(NCCc1ccccc1)Oc1ccc(Cl)cc1 | -56.8% (inactive) |
| COc1ccc(-c2c(C#N)cnc(C)c2C)c(O)c1OC | -0.11% (inactive) |
| CCn1nc(C(=O)Nc2ccc(N3CCOCC3)cc2)c2ccccc2c1=O | -1.53% (inactive) |
| CCc1ccc(C(=O)N2CCN(S(=O)(=O)c3sc(C(=O)O)c(C)c3C(=O)O)CC2)cc1 | -9.2% (inactive) |
| CC(C)(C)SCCSC1=CC(=O)CC(c2ccccc2)C1 (configuration not stated) | -111% (inactive) |
| CC(=O)NC1C(Oc2ccc(C=O)cc2)OC(COC(C)=O)C(OC(C)=O)C1OC(C)=O (configuration not stated) | -13.2% (inactive) |
| O=C(c1cccc(-n2cccc2)c1)N1CCN(S(=O)(=O)c2ccc(F)cc2)CC1 | -2.17% (inactive) |
| C=CCC1(CC=C)CCCN1C(=O)c1cc(COc2ccc(-n3cncn3)cc2)on1 | -1.06% (inactive) |
| CCOC(=O)c1cc(C(=O)Nc2ccc(S(=O)(=O)Nc3ccc(OC)cc3)cc2)nn1C | 7.15% (inactive) |
| COc1ccc(C2=Nn3c(nnc3-c3ccccc3OC)SC2)cc1OC1CCCC1 | -15.9% (inactive) |
| Cc1nc(COc2cc3oc(=O)cc(C)c3cc2Cl)cs1 | -6.18% (inactive) |
| COCCN(Cc1nc(-c2ccc(C(F)(F)F)cc2)no1)C(C)C | -8.16% (inactive) |
| CCOC(=O)c1ccccc1N1C(=O)C2Sc3[nH]c(=O)sc3C(/C=C/c3ccccc3)C2C1=O (configuration not stated) | -1.18% (inactive) |
| COc1ccc(C(=O)Nc2ccccc2C(=O)N/N=C/c2ccc(O)c(OC)c2)cc1 | 64.2% (active) |
| COc1ccc(CN2CCC(c3nc4ccc(Cl)cc4[nH]3)CC2)cc1 | 2.53% (inactive) |
| COC(=O)CNC(=O)c1ccc2c(c1)S(=O)(=O)c1ccccc1C2=O | -9.27% (inactive) |
| COc1ccc(NC(=O)CN(C)C(=O)CNC(=O)C2CCCCC2)cc1 | 6.97% (inactive) |
| S=C(Cc1ccc(Cl)cc1)N1CCOCC1 | -5.3% (inactive) |
